CHX counter: affects cycloheximide protein synthesis inhibition readout, counter-screen; cell reporter, cycloheximide protein synthesis inhibition counterscreen; max response, %; hit rate 12% among 300,000; AID 2314; in the data active = max response mostly above about 13%, no sharp cut-off; inactive = mostly below about 14%; note: read at 38.3 µM for the half of the compounds with a filed dose; 0% is about no effect
Shiga toxin inh: inhibitors of Shiga toxin in Vero cells; inhibition, % at 38.7 µM; Vero cells, Shiga toxin protein synthesis inhibition reporter; hit rate 9.2% among 290,000; in the data active = inhibition mostly above about 28%, no sharp cut-off; inactive = mostly below about 43%; note: 0% is about no effect
LmPK inhibitor: LmPK (Leishmania mexicana) enzyme inhibition. purified LmPK, Kinase-Glo ATP luminescence, 1 h. Potency, µM (series often up to 57.5 µM), without a hit: at the highest dose activity change, negative = inhibition, hits mostly inhibitors. hit rate 0.37% among 290,000. AID 1721; note: potency is the fitted concentration of half-maximal effect; % is set by controls: 0 for no effect and ±100 for the full control effect
Target sequence (Q27686 whole entry, looked up): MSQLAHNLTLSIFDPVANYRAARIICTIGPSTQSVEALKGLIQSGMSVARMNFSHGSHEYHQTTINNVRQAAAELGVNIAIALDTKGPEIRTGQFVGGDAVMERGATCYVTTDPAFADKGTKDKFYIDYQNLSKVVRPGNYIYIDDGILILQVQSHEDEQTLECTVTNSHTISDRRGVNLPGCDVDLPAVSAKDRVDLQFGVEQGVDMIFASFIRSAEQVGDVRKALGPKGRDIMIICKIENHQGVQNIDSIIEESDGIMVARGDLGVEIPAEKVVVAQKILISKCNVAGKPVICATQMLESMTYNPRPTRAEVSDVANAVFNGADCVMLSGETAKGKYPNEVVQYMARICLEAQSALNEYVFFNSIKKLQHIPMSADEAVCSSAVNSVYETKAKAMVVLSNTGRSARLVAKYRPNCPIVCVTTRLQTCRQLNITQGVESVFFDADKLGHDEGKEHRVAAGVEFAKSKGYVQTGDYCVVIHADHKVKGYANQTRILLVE
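Kinase-Glo luminescence read after 1 h RT reaction of 0.1 nM LmPK with 0.5 mM PEP and 0.1 mM ADP. Activity scaled between uninhibited and enzyme-free controls.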
NS1 inh: blocks influenza NS1 protein function; Potency, µM (highest dose often 46.1 µM), inactives show top-dose activity, positive = more growth; hit rate 0.4% among 270,000; calls by dose curve; note: potency is the fitted concentration of half-maximal effect; actives are rising curves; nearly all actives have a fitted effect of over 50% in size
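Compounds were scored for reversing the slow growth caused by influenza A NS1 in S. cerevisiae, measured by optical density at 600 nm. Assay medium contained 2% galactose at pH 6.0; NS1-free yeast of the same strain were the positive control.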
FBPA Giardia inh: Giardia lamblia aldolase inhibition | AID 2451 | purified Giardia FBPA | Potency, µM (series often up to 59.6 µM), without a hit: top-dose activity, negative = inhibition, actives largely listed as inhibitors | A8B2U2 | hit rate 0.71% among 290,000; note: potency is the fitted concentration of half-maximal effect; % is set by controls: 0 for no effect and ±100 for the full control effect; nearly all actives have a fitted effect of over 55% in size
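40 nM FBPA preincubated 10 min at RT with compound (up to 57.5 uM final), then substrate plus GAPDH/TPI/NAD/arsenate coupling and diaphorase/resazurin added. Fluorescence read after 20 min at RT, 525/598 nm.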
Active calls of the source: *; ? = inconclusive; nt = no result shown; + = active, no number; ! = a repeat was not active; [ ] = remark or other dose. Most compounds without a hit are left out; they make up all but 14% or so of the library. Unless noted, calls come from the whole dose curve; as a rule, active = well fitted curve in the direction sought with a large enough effect; inconclusive = small, poorly fitted or top-dose-only effect, or another doubt; inactive = no such curve, though single readings can be large; an effect the other way counts as inactive or inconclusive.

SMILES	CHX counter	Shiga toxin inh	LmPK inhibitor	NS1 inh	FBPA Giardia inh
O=c1c(-c2ccccc2)n[nH]c2ccccc12	74*	72*	-13%	-143%	1%
O=C(N/N=C/c1ccc2c(c1)OCO2)c1ccc2c(c1)OCO2	42*	72*	-12%	5%	8%
Cc1ccccc1C(=O)NC(=S)NCCC1=CCCCC1	10	25	1%	3%	2%
O=C(O)c1ccnc(C(=O)O)c1	10	-1	3%	4%	1.8µM*
O=C(NCc1ccncc1)C(=O)NCC1OCCCN1S(=O)(=O)c1ccc(F)cc1 (stereo unspecified)	-2	-30	-4%	18%	nt
O=C(Cn1ncc2c([nH]c3ccccc32)c1=O)Nc1ccc(CN2CCCCC2)cc1	10	-3	0%	-15%	1%
COc1ccc(N/C=C2/CCCCC2=O)cc1	78*	129*	-14%	?	14%
O=C(N/N=C/c1cccnc1)c1ccc2c(c1)OCO2	38*	55*	-3%	5%	-12%
COc1cc(NC(=S)Nc2cccc(C)n2)cc(OC)c1OC	1	-19	-7%	0%	2%
Cc1ccnc2nc(C(=O)Nc3ccc(S(=O)(=O)N4CCCC4)cc3)nn12	1	-7	1%	9%	9%
CC(C)N1CC(C(=O)Nc2cc(Cl)cc(Cl)c2)CC1=O (stereo unspecified)	-3	nt	4%	0%	4%
CCOC(=O)C1CCN(C(=O)c2ccc(OC3CCN(C(=O)COC)CC3)cc2)CC1	11*	28	-1%	10%	1%
O=C1c2ccccc2-c2nnc(-c3ccc(F)cc3)cc21	42*	80*	5µM*	nt	-3%
Cc1ccc(C(=O)Nc2cc3ccccc3oc2=O)cc1	29*	32	13µM*	5%	0%
CN1CCN(CC(=O)c2ccccc2F)CC1	-5	15	-5%	1%	?
NS(=O)(=O)c1cc(C(=O)NC2CCSc3ccccc32)ccc1Cl (stereo unspecified)	-4	-14	6%	2%	-3%
Nc1nc(-c2ccc(-c3ccccc3)cc2)cs1	62*	151*	-14%	22%	-2%
CC(=O)c1ccc(NC(=O)c2ccc(NC(=O)c3ccco3)cc2)cc1	-3	-15	-4%	18%	nt
CCN1C(=O)/C(=C2\C=Cc3cc(C)ccc3N2CC)OC1=S	-2	7	-4%	-19%	-6%
Cc1ccc(CC2SC(N=C(N)N)=NC2=O)cc1 (stereo unspecified)	-4	23	-1%	18%	-8%
C/C(N)=C(/C#N)C(=O)COC(=O)c1cccc2ccccc12	37*	95*	2%	6%	0%
COc1ncc2nc(-c3cn(C)c4ccccc34)c(=O)n(CCC#N)c2n1	nt	nt	nt	nt	-19%
COc1cccc(/C=N/NC(=O)CNC(=O)c2ccc3c(c2)OCCO3)c1O	-2	4	-1%	-9%	-29%
Cc1ccccc1-c1cc2c(nn1)-c1ccccc1C2=O	18	83*	5µM*	-120%	?
Cn1c(N)c(C(=O)Nc2ccc3ccccc3c2)sc1=S	43*	57*	-4%	12%	5%
SMILES	CHX counter	Shiga toxin inh	LmPK inhibitor	NS1 inh	FBPA Giardia inh
O=C(O)CCSc1ccc2ccccc2n1	13	30*!	-1%	-11%	5%
CC(=O)Nc1nc2c(s1)CCc1ccccc1-2	17	47	3%	-6%	-9%
O=C1C2=CC[C@H]3C(=O)N(c4cccc(Oc5ccccc5)c4)C(=O)[C@@H]3[C@@H]2[C@H](O)[C@@H]2O[C@H]12	nt	nt	nt	nt	0%[12.9 µM]
Cc1ccc(-c2cn(-c3ccccc3)c(SCC(=O)NC3CCS(=O)(=O)C3)n2)cc1C (stereo unspecified)	53*	+	2%	-3%	-1%
COCCCn1c(SCC(=O)NC2CCCC2)nnc1-c1cccs1	-3	-12	-7%	6%	-8%
COc1ccc(C#CC2C=CC(OC(C)=O)C(COC(C)=O)O2)cc1 (stereo unspecified)	nt	nt	nt	nt	0%[12.9 µM]
O=C1c2ccccc2-c2n[nH]c3cccc1c23	nt	nt	nt	0%	-5%
CC(C)CCNC(=O)c1ccc(Cl)c(N)c1	37*	57*	-3%	0%	-1%
CN1CCCC2(CCN(C(=O)c3cnccn3)CC2)C1	nt	nt	nt	nt	-15%
Cc1ccc(C(=O)Nc2ccc3c(c2)OCO3)cc1S(=O)(=O)N1CCOCC1	29*	107*	1%	1%	nt
Nc1ccc(C(=O)OCC(=O)Nc2cc([N+](=O)[O-])ccc2F)cc1	12*	-9	-5%	3%	0%

Screening results as filed in PubChem.
